C-LANA FP = inhibitors of KSHV C-LANA binding to DNA, primary screen, biochemical, fluorescence polarization, FAM-LBS DNA, MBP-C-LANA, single point | Kaposi's sarcoma herpesvirus LANA C-terminal domain (residues 932-1162) DNA binding | inhibition, % at 9 µM | 340,000 compounds, 0.078% hits | AID 504423, 2011;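 active = highest replicate inhibition at or above 60% at 9 µM, even if other replicates fall short; inactive = all replicates below 60% inhibition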;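 note: 0% = neutral control wells and 100% = 4 µM acridine orange control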
BCLXL inh = inhibitors of human Bcl-xL, primary screen, biochemical, fluorescence polarization, HTS. 320,000 compounds, 0.7% hits. GST-Bcl-xL / FITC-Bim BH3 peptide fluorescence polarization. inhibition, % at 10.9 µM. Bcl-2-like protein 1 (Homo sapiens), Q07817;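 active = inhibition above the mean of all tested compounds plus 3 SD, cutoff set per campaign, cut at about 30% in these data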;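 note: 0% = DMSO wells and 100% = unlabeled Bim-BH3 peptide competitor; inhibitors lower millipolarization by displacing the labeled peptide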
MCL1-BIM inh = inhibitors of MCL1 binding to BIM-BH3, primary screen, biochemical, fluorescence polarization; 320,000 compounds, 0.68% hits; GST-MCL1 / FITC-Bim-BH3 fluorescence polarization; inhibition, % at 10.9 µM; Induced myeloid leukemia cell differentiation protein Mcl-1 (Homo sapiens), Q07820; AID 2057, 2009;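 active = inhibition above the mean inhibition of all tested compounds plus 3 SD, set per campaign, cut at about 40% in these data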;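 note: 0% = DMSO wells and 100% = unlabeled Bim-BH3 peptide control; higher means more loss of mP so more displacement of Bim peptide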
GLD-1 RNA inh = GLD-1/TGE RNA complex disruptors, primary screen, biochemical, fluorescence polarization; Female germline-specific tumor suppressor gld-1 (Caenorhabditis elegans), Q17339; 320,000 compounds, 0.44% hits; AID 2280, 2010; inhibition, % at 5.96 µM; purified GLD-1 + fluorescein TGE RNA;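 active = percent inhibition above a per-plate cutoff, the plate mean of test compounds plus 3 SD, cut at about 30% in these data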;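 note: 0% = DMSO wells with GLD-1 and probe and 100% = wells lacking GLD-1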
Target sequence (Q17339 whole entry, looked up): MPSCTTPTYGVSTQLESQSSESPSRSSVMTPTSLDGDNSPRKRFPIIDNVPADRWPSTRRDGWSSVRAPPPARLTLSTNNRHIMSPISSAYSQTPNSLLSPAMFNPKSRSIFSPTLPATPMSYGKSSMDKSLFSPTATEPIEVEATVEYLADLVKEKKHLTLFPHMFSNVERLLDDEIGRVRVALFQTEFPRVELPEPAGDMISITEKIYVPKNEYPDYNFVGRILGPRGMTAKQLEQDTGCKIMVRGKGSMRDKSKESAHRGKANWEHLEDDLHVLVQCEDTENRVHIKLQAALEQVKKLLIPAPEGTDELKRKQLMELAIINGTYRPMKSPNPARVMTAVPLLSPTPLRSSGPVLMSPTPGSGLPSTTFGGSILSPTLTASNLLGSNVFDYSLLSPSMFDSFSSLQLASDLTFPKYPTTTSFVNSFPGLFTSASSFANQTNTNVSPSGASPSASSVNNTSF
Keap1 Nrf2 FP = Keap1-Nrf2 protein-protein interaction inhibitors, primary screen, biochemical, fluorescence polarization, single point; Kelch-like ECH-associated protein 1 (Homo sapiens), Q14145; Keap1 Kelch-Nrf2 peptide fluorescence polarization, 1536-well; inhibition, % at 9.4 µM; 340,000 compounds, 0.15% hits; in the data active = inhibition above about 12%;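 note: human Keap1 Kelch domain with fluorescein labeled Nrf2 9mer peptide probe; 0% = neutral control wells and 100% = peptide positive control; higher means more block of Keap1 binding to Nrf2 peptide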
E coli Lon inh = inhibitors of E. coli Lon protease, primary screen, biochemical, fluorescence polarization. P0A9M0. purified E. coli Lon protease. inhibition, % at 7.94 µM. 360,000 compounds, 0.42% hits. AID 602123, 2011; in the data active = inhibition above about 13%, passing the limit was not always enough;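 note: 0% = enzyme with probe and DMSO and 100% = no enzyme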
eLon confirm = E. coli Lon protease inhibitor retest, confirmation, biochemical, fluorescence polarization; shares compounds with E coli Lon inh; purified E. coli Lon; inhibition, % at 7.94 µM; 1,400 compounds, 31% hits; AID 602230, 2012; in the data active = inhibition above about 16%;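 note: 0% = enzyme with probe and DMSO and 100% = no enzyme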
* hit, by the source's call; x = not tested or not shown; + = active, no number. Most compounds without a hit are left out; they make up all but 1.3% or so of the library.

SMILES	C-LANA FP	BCLXL inh	MCL1-BIM inh	GLD-1 RNA inh	Keap1 Nrf2 FP	E coli Lon inh	eLon confirm
Cc1cc(-c2ccccc2C(=O)O)on1	-1	5	4	3	-7	3	x
CCc1cccc(NS(=O)(=O)c2ccc3c(c2)N(C)CCO3)c1	-1	3	-5	5	-1	4	x
O=C(CN1C(=O)NC2(CCCCC2)C1=O)N1CCN(S(=O)(=O)c2ccc(Cl)s2)CC1	0	-15	-21	-5	-1	19*	-7
O=C1c2ccccc2S(=O)(=O)N1CC(O)Cn1ccc2ccccc21 (stereo unspecified)	8	24	21	16	0	112*	45*
S=c1[nH]nc(-c2ccc3ccccc3n2)n1-c1ccc2ncccc2c1	-1	-13	4	-5	0	20*	9
O=C(Nc1nc2c(Br)cccc2s1)C1CC1	-1	4	-3	1	-3	23*	81*
CC(O)CNc1ccc(-c2nn(C)c(=O)c3ccccc23)cc1[N+](=O)[O-] (stereo unspecified)	0	5	5	9	3	-6	x
CCCCCOc1ccc(C2NC(=O)NC2=O)cc1 (stereo unspecified)	2	-2	0	5	0	-1	x
CC12CCC(C(=O)NNC(=O)c3ccc(Br)cc3)(OC1=O)C2(C)C (stereo unspecified)	0	3	5	-5	-2	18*	-17
Cc1ccc(OCC(=O)Nc2c3c(nn2C(C)(C)C)CS(=O)(=O)C3)cc1	1	4	4	-4	-1	-3	x
COc1cc2ccc(NC(C)=O)cc2cc1OC	x	x	x	x	x	-17	x
O=C1c2ccccc2C(=O)N1c1cc([N+](=O)[O-])ccn1	12	6	3	6	1	1	x
Cc1cc(Cl)ccc1C(O)c1ncc(-c2ccc(Cl)cc2)[nH]1 (stereo unspecified)	x	x	x	x	x	-1	x
Cc1ccc(C2NC(=O)c3c(sc4c3CCN(C)C4)N2)s1 (stereo unspecified)	5	13	-7	-34	-10	-123	x
CCN(CC)C(=O)C1=C(C)N(Cc2ccccc2)C(=O)C(CC(=O)NCCCCc2ccccc2)C1 (stereo unspecified)	x	x	x	x	x	3	x
CN(C(=O)C(C)(C)C)[C@H]1C[C@H]2c3[nH]c4ccccc4c3CCN2C(=O)[C@H]1CO	x	x	x	x	x	14*	-11
Nc1nnc(SCC(=O)Nc2cc(C(F)(F)F)ccc2N2CCOCC2)s1	-1	3	1	5	-3	5	x
O=C(NCCOC(=O)c1ccc(Cl)cc1)c1cccnc1	0	1	2	6	-8	16*	-9
COc1ccc(OC)c(CN2CCCCCC2)c1	-2	0	8	8	-3	21*	121*
CC(=O)N/C(=C/c1ccc2c(c1)OCO2)C(=O)NCC(=O)O	-1	0	-2	-5	-3	2	x
Cc1ccc(C)c(N2CN(CCC3=CCCCC3)CNC2=S)c1	-1	8	16	6	2	-10	x
Cc1cc(NC(=O)CCC(=O)N(Cc2ccco2)C2(C(=O)NC3CCCCC3)CCCCC2)no1	-1	-1	-2	-4	1	21*	-3
CCN1CCn2c3c(c4cc(Cl)ccc42)CCCC31 (stereo unspecified)	-1	4	-5	6	-5	4	x
O=C1CCCC/C1=C\Nc1ccc(O)cc1	1	10	3	16	-7	19*	5
CN1c2cccc3cccc(c23)N(C)C1(C)C	-3	10	7	-6	-3	10	x
SMILES	C-LANA FP	BCLXL inh	MCL1-BIM inh	GLD-1 RNA inh	Keap1 Nrf2 FP	E coli Lon inh	eLon confirm
Cc1noc(C)c1S(=O)(=O)N(C)C[C@@H]1OCc2cnnn2CCCC(=O)N([C@@H](C)CO)C[C@H]1C	x	x	x	x	x	15*	-10
O=C(NC1=NCCS1)c1cccc(OC(F)F)c1	-1	-1	7	2	-3	-2	x
Nc1[nH]c(C(=O)c2ccccc2)c(-c2cccnc2)c1C(=O)NCCc1ccc(Cl)cc1Cl	x	x	x	x	x	+	-1
Cc1cc(OCC(=O)N2CCOCC2)ccc1NC(=O)c1ccccc1C	0	2	-2	1	-7	17*	0
Cc1ccc(C(=O)CNc2cc(C)ccc2C)cc1	0	3	-1	-1	-7	-3	x
Cc1cc(Br)cn2c(Cc3ccsc3)c(-c3ccc(Cl)cc3)nc12	x	x	x	x	x	17*	30*
CCOC(=O)c1cnn(-c2ccc([N+](=O)[O-])cc2)c1N	-2	5	5	1	-2	1	x
Cc1ccc(S(=O)(=O)NNC(=O)Nc2cccc(C)c2C)c(C)c1	-2	2	2	5	-2	21*	2
CCCCN(C(=O)c1ccccc1Br)C(c1ccc(OC)cc1)c1nc2ccccc2[nH]1 (stereo unspecified)	x	x	x	x	x	1	x
COc1ccc(N2CCN(C(=O)CN3C(=O)c4ccccc4S3(=O)=O)CC2)cc1	0	5	-3	1	-6	20*	-8
CNC(=O)CSc1nc2cccnc2n1-c1ccc(F)cc1	-1	x	x	x	0	28*	-11
O=C(NCc1ccncc1)[C@@H]1CCCN1C(=O)[C@H]1CCCN1C(=O)c1cccc2ccccc12	x	x	x	x	x	0	x
O=C(NCCCN1CCCC1)Nc1ccccc1[N+](=O)[O-]	0	1	8	-3	-1	16*	9
O=C(CCl)N1c2ccccc2Oc2ccc3ccccc3c21	6	x	x	x	-2	+	24*
O=c1c2ccccc2sn1-c1nccs1	-1	x	x	x	-5	22*	20*
COC(=O)C1=C(C(=O)OC)C2C(C)=CC(C)=CN2C(C(=O)OC)=C1C(=O)OC (stereo unspecified)	3	23	24	14	-5	20*	13
CSC1=NC=C(C#N)C2=NC(c3c(Cl)cccc3Cl)NN12 (stereo unspecified)	x	x	x	x	x	-12	x
Cc1cc(C)cc(C(=O)Nc2ccncc2)c1	0	-7	-6	-9	-4	19*	-5

Bioassay records (PubChem BioAssay)
